# Source: PubChem BioAssay AID1159580 (chemical genetic matrix, 2015)
# Among all 5,500 compounds or so, about 2,000 (36%) were called active. Roughly 18% stayed inconclusive and do not appear here. This is one part of the list. Unmarked numbers belong to inactive results. Rule as the data show it: active = normalized growth mostly below about 0.91 (no sharp cut-off); inconclusive = no clear call, values can overlap the other calls; inactive = mostly above about 0.92.
# Experiment: chemical genetic growth profiling, strain panel (AID 1159580);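 also: tested at 20 µM; growth read once vehicle control cultures reached saturation at 30 °C; 1 = growth at the plate median or of vehicle wells; lower values mean less growth of the strain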
# Details: S. cerevisiae deletion strains, growth OD
# [1] = locus YAL013W, strain DEP1, hits give low values
# [2] = locus YBR229C, strain ROT2, hits give low values
# [3] = locus YCL061C, strain MRC1, hits give low values
# [4] = locus YDL101C, strain DUN1, hits give low values
# [5] = locus YDR150W, strain NUM1, hits give low values
# [6] = locus YEL061C, strain CIN8, hits give low values
# [7] = locus YGR078C, strain PAC10, hits give low values
# [8] = locus YGR229C, strain SMI1, hits give low values
# [9] = locus YHR030C, strain SLT2, hits give low values
# [10] = locus YHR087W, strain rtc3, hits give low values
# [11] = locus YJR043C, strain POL32, hits give low values
# [12] = locus YJR075W, strain HOC1, hits give low values
# [13] = locus YLR039C, strain RIC1, hits give low values
# [14] = locus YLR058C, strain SHM2 (second series), hits give low values
# [15] = locus YLR085C, strain ARP6, hits give low values
# [16] = locus YLR262C, strain YPT6, hits give low values
# [17] = locus YML094W, strain GIM5, hits give low values
# [18] = locus YMR219W, strain ESC1, hits give low values
# [19] = locus YMR263W, strain SAP30, hits give low values
# [20] = locus YNL153C, strain GIM3, hits give low values
# [21] = locus YNL298W, strain CLA4 (second series), hits give low values
# [22] = locus YNL322C, strain KRE1, hits give low values
# [23] = locus YNR030W, strain Alg12, hits give low values
# [24] = locus YPL055C, strain LGE1, hits give low values
# [25] = locus YPL241C, strain CIN2, hits give low values
# [26] = locus YPR135W, strain CTF4, hits give low values
# [27] = locus YMR307W, strain GAS1, hits give low values
# [28] = locus YNL128W, strain TEP1, hits give low values
# [29] = locus YAL040C, strain CLN3, hits give low values
# [30] = locus YCL061C, strain MRC1 (second series), hits give low values
# [31] = locus YDR363W, strain ESC2, hits give low values
# [32] = locus YER002W, strain NOP16, hits give low values
# [33] = locus YNL175C, strain NOP13, hits give low values
# [34] = locus YNL197C, strain WHI3, hits give low values
# [35] = locus YNL224C, strain SQS1, hits give low values
# [36] = locus YOR083W, strain WHI5 (second series), hits give low values
compound,measurement,setting,value
O=C(NCCNc1ccc(C(F)(F)F)cc1[N+](=O)[O-])c1cccs1,normalized growth,[1],0.974
same,normalized growth,[2],0.972
same,normalized growth,[3],0.983
same,normalized growth,[4],0.93
same,normalized growth,[5],0.931
same,normalized growth,[6],0.948
same,normalized growth,[7],0.967
same,normalized growth,[8],0.974
same,normalized growth,[9],0.673 (active)
same,normalized growth,[10],0.973
same,normalized growth,[11],0.978
same,normalized growth,[12],0.998
same,normalized growth,[13],0.838
same,normalized growth,[14],0.967
same,normalized growth,[15],0.775 (active)
same,normalized growth,[16],0.915
same,normalized growth,[17],0.841 (active)
same,normalized growth,[18],0.982
same,normalized growth,[19],1.02
same,normalized growth,[20],0.976
same,normalized growth,[21],0.863
same,normalized growth,[22],0.988
same,normalized growth,[23],0.911
same,normalized growth,"locus YOL006C, strain TOP1, hits give low values",0.778
same,normalized growth,[24],0.771 (active)
same,normalized growth,[25],1.13
same,normalized growth,[26],0.743
CC(O)CNc1ccc(C(F)(F)F)cc1[N+](=O)[O-] (centres undefined),normalized growth,[1],1.01
same,normalized growth,[2],1.01
same,normalized growth,[3],1.03
same,normalized growth,[4],1.03
same,normalized growth,[5],1.04
same,normalized growth,[6],0.997
same,normalized growth,[7],1.02
same,normalized growth,[8],0.993
same,normalized growth,[9],0.987
same,normalized growth,[10],1
same,normalized growth,[11],1.02
same,normalized growth,[12],1.04
same,normalized growth,"locus YKL190W, strain CNB1, hits give low values",1.02
same,normalized growth,[13],1.08
same,normalized growth,[14],0.998
same,normalized growth,[15],0.989
same,normalized growth,[16],0.985
same,normalized growth,[17],0.947
same,normalized growth,[18],1
same,normalized growth,[19],1.02
same,normalized growth,[27],1.03
same,normalized growth,[28],1.02
same,normalized growth,[20],0.998
same,normalized growth,[21],1.05
same,normalized growth,[22],1
same,normalized growth,[23],0.999
same,normalized growth,[24],0.966
same,normalized growth,[25],1.01
same,normalized growth,[26],1.01
CCOC(=O)c1ncn2c1[C@@H]1CCCN1C(=O)c1cc(OC)ccc1-2,normalized growth,[29],0.938
same,normalized growth,[30],1.01
same,normalized growth,[31],1
same,normalized growth,[32],1.01
same,normalized growth,[8],1.05
same,normalized growth,[27],0.981
same,normalized growth,[33],1.04
same,normalized growth,[34],1.03
same,normalized growth,[35],1.01
same,normalized growth,[22],1.02
same,normalized growth,[36],1.04
same,normalized growth,[24],1.05
same,normalized growth,[25],1.01
CCCN(CCC)[C@@H]1CCc2cccc(O)c2C1,normalized growth,[29],1.04
same,normalized growth,[30],0.995
same,normalized growth,[5],0.989
same,normalized growth,[31],0.997
same,normalized growth,[32],0.977
same,normalized growth,[7],0.981
same,normalized growth,[8],1.07
same,normalized growth,[12],1.02
same,normalized growth,[19],1
same,normalized growth,[27],1.03
same,normalized growth,[20],0.953
same,normalized growth,[33],0.998
same,normalized growth,[34],0.974
same,normalized growth,[35],1
same,normalized growth,[36],1.01
same,normalized growth,[24],1.01
same,normalized growth,[25],1
CCCN(CCC)[C@H]1CCc2c(F)ccc(O)c2C1,normalized growth,[30],1
same,normalized growth,[31],1.01
same,normalized growth,[32],0.998
same,normalized growth,[8],1.02
same,normalized growth,[12],1.01
same,normalized growth,[27],0.993
same,normalized growth,[28],0.428 (active)
same,normalized growth,[34],0.979
same,normalized growth,[35],0.995
same,normalized growth,[36],1.01
same,normalized growth,[25],1
CCCN(CCC)[C@@H]1CCc2c(F)ccc(O)c2C1,normalized growth,[1],1.01
same,normalized growth,[29],1.01
same,normalized growth,[30],1.01
same,normalized growth,[5],0.983
same,normalized growth,[31],1.01
same,normalized growth,[32],1
same,normalized growth,[12],1.02
same,normalized growth,[19],1.01
same,normalized growth,[27],1
same,normalized growth,[34],0.992
same,normalized growth,[35],0.999
same,normalized growth,[36],1.01
same,normalized growth,[24],1.01
same,normalized growth,[25],1
CN(C)CC(=O)OC[C@@H](O)[C@@H](O)[C@H](O)[C@@H](O)C(=O)O,normalized growth,[9],0.956
same,normalized growth,"locus YHR079C, strain IRE1, hits give low values",0.944
same,normalized growth,"locus YJL095W, strain BCK1, hits give low values",0.954
same,normalized growth,"locus YJR066W, strain TOR1, hits give low values",0.924
same,normalized growth,"locus YLR113W, strain HOG1, hits give low values",0.956
same,normalized growth,"locus YNL183C, strain NPR1, hits give low values",0.896
same,normalized growth,"locus YOR231W, strain MKK1, hits give low values",0.964
same,normalized growth,"locus YPL256C, strain CLN2, hits give low values",0.969
